Source: PubChem
ADAM17 inh = ADAM17 inhibitors, primary screen, biochemical, QFRET; Disintegrin and metalloproteinase domain-containing protein 17 (Homo sapiens), P78536; recombinant ADAM17, EDANS/DABCYL FRET peptide cleavage; inhibition, % at 6.95 µM; hit rate 0.83% among 370,000; AID 720648, 2013;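 active = inhibition above the mean of compounds lying between control limits plus 3 SD, set per campaign, cut at about 8.5% in these data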;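 note: 0% = DMSO-only wells as the low control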
AHR act = AHR activators, primary screen, cell-based, luminescence, luciferase reporter, human | activation, % at 5 µM | Aryl hydrocarbon receptor (Homo sapiens), P35869 | hit rate 2.5% among 320,000 | AHR-responsive luciferase reporter cells; in the data active = activation above about 47%;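 note: 0% = vehicle wells and 100% = reference agonist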
rCAG RNA binder = binders of r(CAG) RNA repeats, primary screen, biochemical, fluorescence. hit rate 1.3% among 370,000. inhibition, % at 3 µM. r(CAG) RNA repeat, TO-PRO-1 dye displacement fluorescence;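 active = inhibition above the plate cutoff, the mean of all test compounds on that plate plus 3 SD, cut at about 35% in these data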;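 note: 0% = DMSO alone and 100% = 100 µM mitoxantrone as full dye displacement; higher means more dye released from RNA so lower well fluorescence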
NR3A LBD binder = binders of NR3A ligand-binding domain, primary screen, biophysical, differential scanning fluorimetry, uHTS; NR3A LBD differential scanning fluorimetry, Tm shift; 0% = protein alone, 100% = glycine-bound protein; Glutamate receptor ionotropic, NMDA 3A (GRIN3A) ligand-binding domain; hit rate 2.5% among 340,000; Tm shift relative to glycine control, % at 25 µM;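 active = melting temperature shift of at least 10% of the positive control shift, at one fixed dose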
ADAM10 inh = human ADAM10 inhibitors, primary screen, biochemical, QFRET, HTS; Disintegrin and metalloproteinase domain-containing protein 10 (Homo sapiens), O14672; recombinant ADAM10, EDANS/DABCYL FRET peptide cleavage, 3 h; inhibition, % at 7 µM; hit rate 0.62% among 370,000; AID 720582, 2013;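 active = inhibition above a per-campaign cutoff equal to the mean of compounds falling between control-based bounds plus 3 SD, cut at about 20% in these data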;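 note: 0% = DMSO wells while the 100% control is not disclosed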
Target sequence (O14672 214-748 limits assumed): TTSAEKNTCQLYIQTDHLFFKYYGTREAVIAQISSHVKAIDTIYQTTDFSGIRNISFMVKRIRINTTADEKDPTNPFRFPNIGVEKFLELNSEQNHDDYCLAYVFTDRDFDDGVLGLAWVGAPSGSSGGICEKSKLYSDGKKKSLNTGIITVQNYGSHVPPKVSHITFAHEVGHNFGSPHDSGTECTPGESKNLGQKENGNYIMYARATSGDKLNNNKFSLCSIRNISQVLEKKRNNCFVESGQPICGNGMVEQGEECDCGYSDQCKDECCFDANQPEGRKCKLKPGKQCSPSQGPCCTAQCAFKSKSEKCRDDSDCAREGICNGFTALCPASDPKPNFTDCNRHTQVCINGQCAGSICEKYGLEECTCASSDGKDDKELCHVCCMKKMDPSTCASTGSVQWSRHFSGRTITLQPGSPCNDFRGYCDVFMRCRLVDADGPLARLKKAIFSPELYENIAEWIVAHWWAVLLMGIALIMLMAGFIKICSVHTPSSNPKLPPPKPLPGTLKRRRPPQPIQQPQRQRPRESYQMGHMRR
proKLK7 act = proKLK7 zymogen activators, primary screen, biochemical, fluorescence intensity | hit rate 0.9% among 370,000 | activation, % at 7 µM | purified proKLK7, EDANS-DABCYL substrate fluorescence; 100% is mature enzyme control, 0% vehicle;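 active = activation above the mean of all tested compounds plus 3 SD, computed per campaign excluding outliers beyond control limits, cut at about 13% in these data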
An asterisk follows results filed as active; i = inactive; / = no result given. Sampled rows, rich in hits. Any-hit rate of the full collection: about 7%.

SMILES | ADAM17 inh | AHR act | rCAG RNA binder | NR3A LBD binder | ADAM10 inh | proKLK7 act
COc1ccccc1NC(=O)CSc1c2c(nc3ccccc13)CCC2 | -0.9 | 47.0* | -3.0 | -10.9 | -8.2 | 0.1
CC(C)c1ccc(NC(=O)c2ccc(NC3=NC4CS(=O)(=O)CC4S3)cc2)cc1 (stereo not drawn) | 0.5 | 18.6 | 8.9 | 16.4* | 5.0 | -0.2
O=C(O)c1ccc(N=N/C(=N\Nc2ccc(C(=O)O)cc2)c2ccccc2)cc1 | -2.1 | 6.5 | 76.5* | 23.2* | 7.3 | 0.3
Cc1cccc(-c2cc(=O)c(C(=O)O)cn2-c2ccc(F)cc2F)c1 | -2.9 | 2.5 | 1.2 | 12.9* | -4.0 | 0.9
CC(=O)Nc1cccc(-c2csc(Nc3cc(C)ccn3)n2)c1 | -3.3 | 109.2* | 12.4 | 10.0* | 3.6 | 0.7
CN1/C(=C\C=O)C(C)(C)c2ccccc21 | -5.7 | 63.9* | -2.8 | -1.6 | -9.6 | 1.1
COc1ccc(OC)c(NC(=O)c2cnn(-c3ccccc3)c2C)c1 | 0.4 | 76.3* | -5.9 | 0.0 | 2.2 | 0.2
O=C(N/N=C/c1c[nH]c2ccccc12)c1ccn(Cc2ccc(Cl)cc2Cl)n1 | 0.2 | 50.2* | 3.7 | 2.3 | -11.3 | 0.0
CCOC(=O)/C=C/C(=O)Nc1ccc(S(=O)(=O)Nc2cc(C)on2)cc1 | 0.7 | -1.0 | 6.9 | -1.0 | 1.4 | 0.8
CCC(=O)Nc1ccccc1-c1nc2ccccc2[nH]c1=O | -4.8 | / | 0.4 | 0.5 | -12.4 | -3.2
COc1ccc(CN2CCOCCOCCN(Cc3ccc(OC)cc3)CCOCCOCC2)cc1 | -4.0 | -5.7 | -11.3 | -0.1 | -6.6 | 0.8
COc1ccc(-c2ccc3oc(-c4ccsc4)cc3c2)cc1 | -3.5 | 57.1* | 0.7 | -0.8 | 0.5 | -0.9
Cc1ccc(C)c(NC(=S)NC(NC(=O)Cc2ccccc2)C(Cl)(Cl)Cl)c1 (stereo not drawn) | -2.5 | 3.7 | 2.0 | 20.3* | 5.7 | -0.7
CC(=O)c1cccc(NC(=O)CSCc2ccccc2)c1 | 0.4 | -1.9 | 4.0 | -1.7 | -8.6 | -0.5
CCc1ccc([C@H]2C(C(=O)O)=C[C@@H](CC)N2S(=O)(=O)c2ccc(C)cc2)cc1 | -6.9 | 0.3 | 21.0 | -1.9 | -64.1 | 0.7
CC(C)CC(N)c1csc(Nc2cnccn2)n1 (stereo not drawn) | 0.4 | / | 3.8 | / | 2.9 | 0.8
CC(Sc1nnc(NCc2ccccc2)s1)C(=O)Nc1ccc2c(c1)C(=O)c1ccccc1C2=O (stereo not drawn) | 5.7 | 50.0* | 31.3 | -4.5 | 9.8 | 1.2
COC(=O)c1sc(-c2ccccc2)cc1NC(=O)C1CC1 | -0.4 | 15.4 | 0.1 | 0.6 | 1.3 | -0.6
NC(N)=N/N=C/c1ccc(OS(=O)(=O)c2ccccc2)cc1 | 0.6 | 3.5 | 18.0 | -2.0 | 0.7 | -0.1
O=C(CCN1C(=O)/C(=C/c2cccs2)SC1=S)Nc1ccccc1O | 1.3 | 0.6 | 10.5 | 15.5* | -2.1 | 0.0
CSc1nc2ccc3nc(NC(=O)c4ccc(Cl)s4)sc3c2s1 | / | 7.5 | / | 20.9* | / | /
Cc1ccccc1NC(=O)C(=O)N/N=C/c1cccc(Br)c1 | 2.2 | -1.2 | -0.5 | 34.3* | -0.3 | -0.2
CCOc1ccccc1C(=O)Nc1ccc(C(=O)NCC2COc3ccccc3O2)cc1 (stereo not drawn) | -3.1 | / | 9.5 | / | -5.2 | -0.8
O=C(Nc1ccccc1)Nc1cc(Cl)cc(Cl)c1 | 8.3 | 18.6 | 14.6 | / | 19.1 | -0.1
CC(C)c1c(C(=O)N/N=C2\CCc3ccccc32)nnn1-c1nonc1N | 1.6 | 4.5 | 0.6 | 10.4* | 9.3 | -1.0
SMILES | ADAM17 inh | AHR act | rCAG RNA binder | NR3A LBD binder | ADAM10 inh | proKLK7 act
CCCCCCCCN1C(=O)[C@@H](CC(=O)NCCCN2CCCC2=O)C[C@@]2(C(=O)OC)C1=C[C@H](C(C)(C)C)O[C@@H]2C | 3.1 | / | 3.9 | / | 10.3 | -0.5
COc1ccc(C2COC(=O)C2=N)c(NC(=O)c2ccc(Cl)cc2)c1 (stereo not drawn) | -1.6 | 75.8* | 2.1 | 1.6 | -7.7 | -0.5
O=C1N2Cc3ccccc3C2CS(=O)(=O)N1C1CCCC1 (stereo not drawn) | -3.9 | / | 2.5 | / | -9.6 | -0.3
Cc1nn(-c2ccccc2)cc1C(c1c(N)[nH]c(=S)[nH]c1=O)c1c(N)[nH]c(=S)[nH]c1=O | -3.3 | 0.6 | 8.7 | 15.9* | -0.7 | 0.8
CSc1cccc(NC(=O)c2ccc(NC3=NC4CS(=O)(=O)CC4S3)cc2)c1 (stereo not drawn) | -0.2 | 4.0 | 9.2 | 27.9* | 12.9 | 0.5
O=C(NCCc1ccccc1)C(=O)NCC1OCCCN1S(=O)(=O)c1cc(F)ccc1F (stereo not drawn) | -2.9 | 1.0 | -0.9 | 8.2 | -3.0 | -0.2
COC(=O)[C@]12C[C@H](CC(=O)NCc3cccs3)C(=O)N(CCC3=CCCCC3)C1=C[C@H](C1CCCC1)O[C@@H]2C | 2.0 | / | 2.2 | / | 7.7 | -0.8
CCC(C)(C)NC(=O)C(NS(=O)(=O)c1cccs1)c1ccccc1 (stereo not drawn) | 1.5 | -0.2 | -0.4 | 30.6* | -0.8 | 0.1
Cc1ccccc1NC(=O)c1ccc2c(c1)OCCO2 | -4.3 | -2.9 | -0.6 | -0.8 | -0.9 | -0.8
Cc1sc2nc(CSc3nnnn3-c3ccc(Cl)cc3)[nH]c(=O)c2c1C | -6.2 | 50.8* | 11.3 | -11.7 | -16.2 | -1.0
CN1CCC(N[C@@H](Cc2c[nH]c3ccccc23)C(=O)NCC(c2ccccc2)c2ccccc2)(C(=O)NC2CCCCC2)CC1 | 0.4 | / | / | / | 10.6 | /
CC(COc1ccc(OC(F)(F)F)cc1)CN1CCC(C(O)(c2ccccc2)c2ccccc2)CC1 (stereo not drawn) | 8.5 | / | 2.6 | / | 12.0 | 0.5
Cn1c(=O)c2cc3c(nc2n(C)c1=O)CC(c1ccccc1)CC3=O (stereo not drawn) | -2.4 | 59.5* | -3.5 | -0.6 | -3.5 | 0.4
CCOC(=O)CNC(=O)CSc1nnc(-c2cccs2)o1 | 0.8 | / | 1.2 | / | -4.3 | 0.2
COc1ccc(OCC(=O)Nc2ccc3c(c2)OCO3)cc1 | -2.0 | 2.7 | 1.0 | -8.8 | -0.3 | -0.1
O=C(CN1C(=O)/C(=C/c2ccccc2)SC1=S)NNC(=O)c1ccccc1O | -2.5 | 3.5 | 9.0 | 10.1* | -8.1 | -0.3
CCn1c(=O)n(CC(=O)N2CCCC2)c(=O)c2ccccc21 | -3.8 | / | 3.3 | / | -9.1 | -0.2
c1nc(NCC2CCCCO2)c2cc(-c3ccc4c(c3)OCO4)ccc2n1 (stereo not drawn) | -38.6 | / | / | / | -106.7 | /
CCOC(=O)[C@]12CCC=C1N(Cc1ccccc1)C(=O)[C@H](CC(=O)NCc1cccc(C(F)(F)F)c1)C2 | 3.5 | / | -0.6 | / | 5.5 | 0.6
N#Cc1ccccc1NC(=O)CNc1ccc(Cl)c(C(F)(F)F)c1 | 0.1 | 65.0* | 0.9 | -10.2 | -2.4 | 0.0
CCn1cnc2cc(NC(=O)c3ccco3)ccc21 | -3.8 | 23.2 | -0.5 | -0.2 | 0.4 | -0.1
